PubChem BioAssay (NCI)
This is part of a sample that, as a whole, favours compounds with a hit. Of some 83,000 tested, about 20% had one in any assay.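 Interpretation: 100, growth as untreated; towards 0, rising growth inhibition; 0, no net growth; 0 to -100, cell death. Compounds scoring below 10 were considered active.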 Unmarked numbers belong to inactive results. Activity calls are given as the source filed them.

Experiments:
Assay in all cases: NCI-60 one-dose screen, 48 h (100 = growth as untreated, 0 = no growth, -100 = all killed)
Conditions in all cases: 10 µM unless noted
NCI-H23 lung = test system: NCI-H23 lung
NCI-H226 lung = test system: NCI-H226 lung
NCI-H322M lung = test system: NCI-H322M lung
HOP-62 NSCLC = test system: HOP-62 NSCLC
HOP-92 NSCLC = test system: HOP-92 NSCLC
NCI-H522 lung = test system: NCI-H522 lung
A549/ATCC NSCLC = test system: A549/ATCC NSCLC
786-0 renal = test system: 786-0 renal
COLO 205 colon = test system: COLO 205 colon
NCI-H460 lung = test system: NCI-H460 lung

Row | SMILES | growth (NCI-H23 lung) [%] | growth (NCI-H226 lung) [%] | growth (NCI-H322M lung) [%] | growth (HOP-62 NSCLC) [%] | growth (HOP-92 NSCLC) | growth (NCI-H522 lung) | growth (A549/ATCC NSCLC) [%] | growth (786-0 renal) [%] | growth (COLO 205 colon) | growth (NCI-H460 lung) [%]
1 | O=c1c2cc(F)ccc2sc2c(N3CCCCC3)nc3ccccc3c12 | 95.8 | 86 | 90.1 | 99.3 | 84.2% | 98.5% | 96.2 | 95.8 | 106% | –
2 | CNC(C)[C@H]1CCC2C3CCC4C[C@@H](N(C)C(=O)c5ccccc5)CC[C@]4(C)C3CC[C@@]21C (some centres not stated) | 40.9 | 80.3 | 12.6 | 38.4 | 19.2% | 69.5% | 39.9 | 40.1 | -79.3% (active) | –
3 | O=c1c2cc(F)ccc2sc2c(N3CCNCC3)nc3ccc(F)cc3c12 | 61.3 | 83.8 | 55.4 | 57.5 | 7.38% (active) | 8.28% (active) | 13.2 | 60.5 | -51.9% (active) | –
4 | C=CCNc1ccc2c3c(cccc13)C(=O)N(N1C(=O)c3cccc4cccc(c34)C1=O)C2=O | 91.9 | 93.9 | 102 | 96.3 | 98.7% | 93.9% | 98.2 | 104 | 117% | –
5 | CC1=NN(c2ccc(S(=O)(=O)O)cc2)C(=O)C1N=Nc1ccc(-c2ccc(N=Nc3ccc(OS(=O)(=O)c4ccc(C)cc4)cc3)c(S(=O)(=O)O)c2)cc1 (configuration not stated) | 87.4 | 85.7 | 93.4 | 93.7 | 41.1% | 77.8% | 99 | 90.3 | 102% | –
6 | C=C(C)C1CCC2(C)OC2C1 (configuration not stated) | 111 | 98.8 | 94.9 | 94.6 | 117% | 105% | 127 | 98.7 | 142% | –
7 | COc1ccc(-c2nc(NN)c3c(C)nn(-c4ccc(F)cc4)c3n2)cc1 | 66.9 | 80 | 74.6 | 50.6 | 52.7% | 22.6% | 38.1 | 38.6 | 35.4% | –
8 | Cc1ccc(-c2nc(N3CCN(CC(=O)Nc4ccc(Cl)c(C(F)(F)F)c4)CC3)c3ccccc3n2)cc1 | – | 90.3 | 87.3 | 98.6 | 96.5% | 81.6% | 75.8 | 91.1 | 86.3% | 92.7
9 | CCOC(=O)C1=C(N)Oc2c(sc3c(C)cccc23)C1c1ccc(OC)cc1 (configuration not stated) | 46.4 | 55.2 | 50.9 | 34.4 | 66.1% | 17.1% | 42.7 | 49.3 | 118% | –
10 | O=C(COc1ccc(/C=C2\Cc3ccc(Cl)cc3C2=O)cc1)Nc1nc2ccccc2s1 | 95.5 | 101 | 134 | 98.2 | 97% | 96.7% | 99.5 | 103 | 116% | –
11 | c1ccc(Cc2nn3cc(-c4ccccc4)nc3s2)cc1 | 97.8 | 117 | 98.4 | 104 | 109% | 80.1% | 91.3 | 86.3 | 118% | –
12 | CCN1C(=O)N(CC)C2Nn3c(s/c(=C\c4ccc([N+](=O)[O-])cc4)c3=O)=NC21 (configuration not stated) | 69.3 | 80.1 | 89.7 | 96.2 | 84.1% | 9.71% (active) | 82.4 | 85.1 | 35.5% | –
13 | COc1ccc(S(=O)(=O)n2cc(C3OC(c4cc(OC)c(OC)c(OC)c4)=NN3C(C)=O)c3ccccc32)cc1OC (configuration not stated) | 79.5 | 93.2 | 98 | 78.1 | 63.9% | 84% | 98.3 | 86.3 | 127% | –
